Potency and activity change, negative = inhibition data for 68 molecules are collected here from PubChem BioAssay AID2551 (National Center for Advancing Translational Sciences (NCATS), 2010).

In all, about 310,000 compounds went through this assay and about 17,000 (5.5%) were called active. A call without a number means that no potency is given here. Roughly 11% stayed inconclusive and do not appear here. For the sample, actives were picked, then their nearest neighbours and some compounds at random. Unmarked numbers belong to inactive results. Calls follow the shape of the dose curve; as a rule, active = well fitted inhibition curve with a large enough effect; inconclusive = small, poorly fitted or top-dose-only effect, or effect the other way; inactive = no such curve, though single readings can be large or run the other way.
Potency is read from the fitted curve at half-maximal effect.

Nuclear receptor ROR-gamma (Mus musculus), sequence (P51450 whole entry, looked up, the tested form may be a part): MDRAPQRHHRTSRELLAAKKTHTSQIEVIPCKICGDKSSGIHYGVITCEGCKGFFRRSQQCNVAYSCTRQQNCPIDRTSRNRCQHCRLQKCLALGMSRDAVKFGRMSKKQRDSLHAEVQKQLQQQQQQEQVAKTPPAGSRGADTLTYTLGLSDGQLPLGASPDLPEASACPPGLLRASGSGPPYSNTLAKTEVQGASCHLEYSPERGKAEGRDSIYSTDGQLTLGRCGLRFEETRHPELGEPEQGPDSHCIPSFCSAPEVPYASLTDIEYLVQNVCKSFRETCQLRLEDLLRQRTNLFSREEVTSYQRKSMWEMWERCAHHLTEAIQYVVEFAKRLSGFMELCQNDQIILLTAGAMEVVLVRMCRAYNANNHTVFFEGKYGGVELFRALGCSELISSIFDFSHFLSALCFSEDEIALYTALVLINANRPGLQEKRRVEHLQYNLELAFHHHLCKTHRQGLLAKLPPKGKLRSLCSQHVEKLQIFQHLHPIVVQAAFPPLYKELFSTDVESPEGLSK

This test has as its target Nuclear receptor ROR-gamma (Mus musculus) (UniProt P51450). The test can be described thus: qHTS for inhibitors of ROR gamma transcriptional activity. Also: nearly all actives have a fitted effect of over 60% in size. The following applies: Drosophila S2 Gal4-RORgamma UAS-luciferase reporter, 20 h; series mostly up to 53.6 µM. Put shortly:
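ROR gamma transcriptional activity was tracked as Gal4-UAS luciferase output in stably transfected Drosophila Schneider cells, with compound added 1 hr before 700 uM copper sulfate induction and a 20 hr ambient-temperature incubation.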
Background: qHTS replaces the single test concentration by a dilution series.
As to `CCOc1ccc(C(=O)Nc2ccc(S(=O)(=O)Nc3cc(C)on3)cc2)cc1`, the Potency entry was “inactive”.
On to `CC(NC(=S)NC1CCCCC1)C(c1ccccc1)N1CCOCC1` (stereo not drawn), for which the Potency is 5.01 µM (active).
Take `CCNC(=O)N1c2ccccc2Sc2ccccc21`: the Potency entry was “inactive”.
In the case of `Nc1ccc(C(=O)Nc2ccccc2N)cc1`, the Potency result was “inactive”.
On the same count and under the same terms, in the case of `COc1ccc(-n2nnnc2-c2nc3ccccc3s2)cc1` it was 12.6 µM (active).
Turning to `COc1ccc(-n2cc(CN(C)Cc3n[nH]c(=O)[nH]3)c(-c3cccc(F)c3)n2)cc1`, the Potency entry was “inactive”.
With `Cc1ccc(NC2=C(Cl)C(=O)OC2OC(=O)c2ccccc2C)cc1` (stereo not drawn), the Potency entry is “inactive”.
For the molecule `CCOC(=O)c1ccc(NC(=O)Cn2nnc(-c3ccc(C)cc3)n2)cc1`, the Potency entry is “inactive”.
Turning to `O=C(CN1C(=O)S/C(=C\c2ccccc2F)C1=O)NCCCn1ccnc1`, the Potency entry was “inactive”.
In the case of `O=c1cc(Cl)c2ccccc2n1-c1ccccc1`, the Potency entry is “inactive”.
Consider `COc1ccc2c(CC(=O)N3CCc4cc(OC)c(OC)cc4C3)coc2c1`, for which the Potency entry is “inactive”.
Consider `CCN(CC)CCCNC(=O)c1cc2c(=O)[nH]c3ccc(C)cc3c2s1`, for which the Potency entry was “inactive”.
Regarding `Oc1oc(-c2ccccc2Br)nc1/C=N/c1ccccn1`, the Potency was 8.91 µM (active).
The same measure, in the same setting: for `Cc1cc(C(=O)COC(=O)C2CC2)c(C)n1-c1ccc(F)cc1` the value was “inactive”; for `COc1ccccc1N1CCN(C(=O)c2cc(=O)c3cc(C)cc(C)c3o2)CC1`, “inactive”; for `N#Cc1c(-c2ccccc2)nc(SCc2ccc([N+](=O)[O-])cc2)[nH]c1=O`, “inactive”.
Turning to `CCCCC(C(=O)OCC(=O)c1ccc(OC)cc1)N1C(=O)c2ccccc2C1=O` (stereo not drawn), the Potency result was “inactive”.
Consider `O=C1C=C(c2ccc(Cl)cc2)C(=O)N1Nc1ccccc1`, for which the Potency was 7.08 µM (active).
Take `COc1ccc(C(=O)N2CCCCC2C(=O)Nc2ccc(-n3nc(C)cc3C)cc2)o1` (stereo not drawn): the Potency result was “inactive”.
The same measure, in the same setting: for `COc1ccccc1NC(=O)CCSc1nnc(-c2ccc(O)cc2)o1` the value was 14.1 µM (active).
On to `COc1ccc(NC(=O)c2cc(-c3ccc(C)cc3)on2)cc1`, for which the Potency entry was “inactive”.
The same measure, in the same setting: in the case of `FC(F)(F)c1nc2ccccc2nc1N/N=C/c1ccc(Cl)cc1` it was 5.62 µM (active); in that of `COc1ccccc1NC(=O)/C=C/C(=O)O`, “inactive”; in that of `COc1cccc(NC(=S)NCCCN2CCOCC2)c1`, “inactive”.
For `CCN(CC)CCn1c(=S)[nH]c2ncccc2c1=O`, the Potency entry was “inactive”.
Take `Cc1ccc(OCC(=O)Nc2ccccc2C(=O)NC2CC2)cc1C`: the Potency result is “inactive”.
Take `Cc1cccc(N=C2NN=C(c3c[nH]c4ccccc34)CS2)c1`: the Potency is 4.47 µM (active).
`CCn1ccnc1CN(C)C(=O)c1cc(COc2ccc(-n3cncn3)cc2)on1`: the Potency result was “inactive”.
Still for that read-out and setting: in the case of `CSc1nnc2ccc(-c3ccc(C)cc3)nn12` it was “inactive”.
Turning to `CCS(=O)(=O)N1Cc2ccccc2CC1C(=O)Nc1ccc(OC)cc1OC` (stereo not drawn), the Potency entry was “inactive”.
Take `Cc1ccc(C)c(NC(=O)c2cc(-c3cc(C)cc(C)c3O)n[nH]2)c1`: the Potency entry is “inactive”.
As to `Cc1cccc(NC(=S)Nc2ccc(Br)cc2)c1`, the Potency was 7.08 µM (active).
In the case of `COc1ccc(S(=O)(=O)N2CCC(C(=O)NCCC(=O)NCc3cccc(OC)c3)CC2)cc1`, the Potency entry is “inactive”.
As for `COc1cc(C(C(=O)NC2CCCC2)N(C(=O)c2ccco2)c2ccccc2C(C)=O)cc(OC)c1OC` (stereo not drawn), the Potency result was “inactive”.
Consider `CC(=O)NN1C(=O)c2ccccc2NC1c1ccccc1` (stereo not drawn), for which the Potency entry is “inactive”.
For `Cc1nn2c(=O)cc(COC(=O)c3ccc(NC(=O)C(C)(C)C)cc3)nc2s1`, the Potency entry is “inactive”.
With `Cc1ccc2nc3c(cc(C(=O)NCCc4ccccc4)c(=N)n3CC3CCCO3)c(=O)n2c1` (stereo not drawn), the Potency entry is “inactive”.
For `CC(=O)C1=C(O)C(=O)N(c2ccc(Br)cc2)C1c1ccc([N+](=O)[O-])cc1` (stereo not drawn), the Potency result is “inactive”.
As for `CCOC(=O)C1CCCN(C(=O)/C=C/c2ccc(OC)cc2)C1` (stereo not drawn), the Potency result is “inactive”.
As to `Cc1ccc(NC(=O)c2cccnc2C(=O)Nc2ccc(C)cc2)cc1`, the Potency entry was “inactive”.
On to `C=CCn1c(-c2ccccc2OCC)n[nH]c1=S`, for which the Potency was 10 µM (active).
Consider `O=C(CCCOc1ccc(Cl)cc1Cl)NNC(=O)C1CCC1`, for which the Potency result is “inactive”.
`CC(=O)Nc1cccc(C(=O)Nc2nc(C)cs2)c1`: the Potency result is “inactive”.
On to `COc1ccc(/C=C2\SC(=O)N(CCC(=O)NCCCn3ccnc3)C2=O)cc1`, for which the Potency entry was “inactive”.
Take `CC(C)c1ccc(NC(=S)NNc2ccc(Cl)c(C(=O)O)c2)cc1`: the Potency result was “inactive”.
Turning to `C/C(Cc1ccccc1)=N\NC(=O)CNC(=O)c1ccc2c(c1)OCCO2`, the Potency entry is “inactive”.
Regarding `COc1cc2c(cc1OC)/C(=C/C(=O)c1ccc(NC(C)=O)cc1)NCC2`, the Potency entry was “inactive”.
Turning to `COCCCNC(=S)NCCNc1nc2cc(C)c(C)cc2cc1C#N`, the Potency is 15.8 µM (active).
Turning to `Cc1ccc(C)c(N2CCN(C(=O)CCCCn3c(=O)[nH]c4ccccc4c3=O)CC2)c1`, the Potency result is “inactive”.
For the molecule `O=C(NC(=S)N1CCCCC1c1cccnc1)c1ccccc1` (stereo not drawn), the Potency was 0.794 µM (active).
`COc1ccccc1CN1CCCC(N2CCN(c3ccc(F)cc3)CC2)C1` (stereo not drawn): the Potency entry was “inactive”.
Take `CCOC(=O)c1c(C)[nH]c(C)c1S(=O)(=O)NCCCc1ccco1`: the Potency result is “inactive”.
As for `Cc1cnc(CNc2nc(-c3cccnc3)nc3ccccc23)cn1`, the Potency result is “inactive”.
Regarding `Nc1[nH]c(=S)nc2nc(-c3ccccc3)c(-c3ccccc3)nc12`, the Potency is 3.98 µM (active).
In the case of `COc1cc(/C(=C/c2ccccc2)c2ccccc2)c2c(c1)oc1ccccc12`, the Potency result was “inactive”.
Regarding `Cc1cc(NC(=O)CCC(=O)N(CC(=O)NC2CCCC2)c2ccc(F)cc2)no1`, the Potency result is “inactive”.
Same read-out and setting: in the case of `CN(C)CCCNC(=S)NCc1ccc(Cl)cc1` it was “inactive”; in that of `CC(C)c1ccc(C2C(C(=O)c3ccco3)=C(O)C(=O)N2CC2CCCO2)cc1` (stereo not drawn), “inactive”; in that of `C[C@H](NC(=O)C1CCN(S(=O)(=O)c2ccccc2)CC1)C(=O)NCc1ccccc1`, “inactive”.
Consider `CNc1nc(-c2ccccc2OC)nc2ccccc12`, for which the Potency result was “inactive”.
As for `Cc1ccc(NC(=O)c2nc[nH]c2C(=O)N[C@@H](CCCCNC(=O)OC(C)(C)C)C(=O)OC(C)(C)C)cc1`, the Potency was 8.91 µM (active).
Take `COc1ccc(CN2CCn3ncc(C(=O)Nc4ccc(Cl)cc4Cl)c3C2=O)cc1`: the Potency entry was “inactive”.
Turning to `CCc1nnc(NC(=O)CCC(=O)N2CCN(c3cc(C)ccc3C)CC2)s1`, the Potency entry is “inactive”.
In the case of `COc1cccc(CNC(=O)c2nnn(CC(=O)Nc3cc(C)ccc3C)c2N)c1`, the Potency result is “inactive”.
In the case of `COc1cc(CN2CCCC(C(=O)c3ccc(SC)cc3)C2)cc(Cl)c1O` (stereo not drawn), the activity change, negative = inhibition is -3.37% [at 1.91 µM].
Turning to `COCc1ccc(CN2CCC(Oc3ccc(C(=O)NCc4ccccn4)cc3)CC2)o1`, the Potency entry was “inactive”.
`CN(C)C(=O)c1ccc(NC(=O)c2ccccc2-c2ccccc2)cc1`: the Potency entry is “inactive”.
On the same count and under the same terms, for `Cc1ccccc1CN1CCC(C(=O)Nc2ccc(Oc3cccnc3)cc2)CC1` the value was “inactive”.
